Compound activity from PubChem BioAssay.
Ba/F3 V617F tox: lowers viability of Ba/F3 cells expressing EpoR and JAK2V617F. ATP luminescence. inhibition, % at 5.6 µM. actives 1.1% (n = 220,000);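 active = inhibition above the campaign mean plus 3 SD over all tested compounds, cut at about 24% in these data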;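 also: cytokine-independent growth of Ba/F3 cells driven by EpoR plus mutant JAK2; 0% = DMSO-treated cells and 100% = JAK inhibitor I control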
KLF5 inhibitor: inhibitors of KLF5 expression; inhibition, % at 5 µM; DLD-1 KLF5 promoter-luciferase reporter, luminescence; actives 0.23% (n = 290,000); AID 1700;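 active = inhibition above a per-plate limit of that plate's mean compound inhibition plus 3 SD, cut at about 60% in these data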;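 also: 0% = DMSO wells and 100% = LY294002 at 200 µM; higher means less KLF5 promoter-driven luciferase light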
APP transl inh: APP translation inhibition; SH-SY5Y APP 5'UTR-luciferase reporter, luminescence; inhibition, % at 2 µM; actives 0.82% (n = 190,000);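 active = inhibition above a set limit, derived from the sample mean plus 3 SD, cut at about 45% in these data; inconclusive = one replicate passes the limit while the other fails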
BaF3 tox: parental Ba/F3 viability inhibition as JAK2V617F counter-screen; CellTiter-Glo ATP luminescence; inhibition, % at 5.6 µM; actives 1.1% (n = 220,000);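 active = inhibition above a per-campaign cutoff, the mean inhibition of all tested compounds plus 3 SD, cut at about 27% in these data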;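 also: 0% = DMSO wells and 100% = JAK Inhibitor I control wells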
IEC-6 cytotox: counter-screen for KLF5 inhibitors: cytotoxicity in IEC-6 cells. actives 0.78% (n = 290,000). inhibition, % at 5 µM. IEC-6 cytotoxicity, luminescence viability; in the data active = inhibition above about 22%;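 also: 0% = plate median of test compound wells and 100% = cytotoxic reference compound wells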
aSyn UTR inh: 5' untranslated region of α-synuclein, MLPCN primary screen; inhibition, % (tested at 7.5 µM); alpha-synuclein 5'UTR reporter, inhibitor activity; actives 0.82% (n = 300,000); in the data active = inhibition above about 60%; inconclusive = no clear call, values can overlap the other calls;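 also: H4 neuroglioblastoma cells stably carrying SNCA 5'UTR luciferase fusion; 0% = DMSO wells and 100% = positive control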
* hit, by the source's call; ? = inconclusive; / = no result shown. Most compounds without a hit are left out; they make up all but 2.2% or so of the library.

SMILES	Ba/F3 V617F tox	KLF5 inhibitor	APP transl inh	BaF3 tox	IEC-6 cytotox	aSyn UTR inh
Fc1ccc(COc2cccc(CNCc3ccncc3)c2)cc1	-6	14	26	7	-3	1
Nc1nc(Nc2ccccc2)nc(N2CCOCC2)c1[N+](=O)[O-]	-1	-11	58*	5	-6	17
N#Cc1c(NC(=O)c2cccnc2)sc2c1CCC2	41*	24	0	42*	19	-150
CCC(C)c1ccc(S(=O)(=O)N2CCN(S(=O)(=O)c3ccc(NC(C)=O)cc3)CC2)cc1 (stereo unspecified)	/	-13	/	/	-4	12
O=C1C2(CCCC13COC(c1ccc(O)cc1)OC3)COC(c1ccc(O)cc1)OC2 (stereo unspecified)	-5	0	/	3	-2	9
COCCn1c(=S)[nH]c2cc(C(=O)N3CCCC(C)C3)ccc2c1=O (stereo unspecified)	/	-42	/	/	-6	-18
CC1=C(C(=O)OC2CCCCC2)C(c2ccc(N(C)C)cc2)NC(=O)N1 (stereo unspecified)	/	-34	/	/	0	20
Cc1ccc2nc(-c3ccc(NC(=S)NC4CC(C)(C)NC(C)(C)C4)cc3)sc2c1	2	-128	-168	10	4	121*
O=C(OCN1C(=O)c2ccccc2C1=O)c1cccs1	2	11	-37	94*	-2	-1
O=C(Cc1ccccc1)NNC(=O)Nc1ccccc1	3	-12	-11	4	5	0
CCOc1ccc(N/C=C/C(=O)c2ccccc2)c([N+](=O)[O-])c1	3	-112	-157	5	2	87*
CNC(=S)Nc1cccc(-c2cnc3ccccc3n2)c1	/	-112	/	/	2	-144
O=C(C[N+]1(CC#Cc2ccccc2)CCOCC1)c1ccc(Cl)cc1	6	1	-27	5	9	-15
COC(=O)CN(C#N)c1nc(NC(C)C)nc(OC)n1	41*	-37	6	32*	-9	4
COc1ccc(S(=O)(=O)NCCC(=O)Nc2ccc(C)cc2)cc1	/	-33	/	/	3	2
Cc1ccc(S(=O)(=O)N2CCN(Cc3cc(C(C)(C)C)ccc3O)CC2)cc1	/	16	/	/	4	-4
COc1cc2cc(/C=C/C(=O)c3ccco3)c(Cl)nc2cc1OC	2	-27	50*	5	-2	6
c1ccc(CNc2ncnc3sccc23)cc1	/	-24	/	/	-2	22
Cc1cccc(-n2ncc3c(N(CCO)CCO)ncnc32)c1	-1	-59	-73	4	7	-106
O=C(O)COc1ccccc1/C=N/NC(=O)CN1CCN(Cc2ccc(Cl)cc2)CC1	-2	-4	/	0	-8	7
Cn1c(/C=N/Nc2nc3ccccc3[nH]2)nc2ccccc21	6	-62	-35	9	8	-188
CC(=O)Nc1ccc(NC(=O)C(C)OC(=O)C2CC3C=CC2C3)cc1 (stereo unspecified)	2	-18	11	57*	-6	4
CSC1=NC(C(Cl)(Cl)Cl)N=C(c2ccc(C)cc2)N1 (stereo unspecified)	83*	53	71*	64*	58*	118*
Cc1ccc(/C=C2\SC(=S)N(CCCC(=O)Nc3ccccc3C(=O)O)C2=O)cc1	/	6	/	/	7	68*
CCCOc1ccc(CSc2nc3ccccc3[nH]2)cc1	5	-51	-125	44*	8	-127
SMILES	Ba/F3 V617F tox	KLF5 inhibitor	APP transl inh	BaF3 tox	IEC-6 cytotox	aSyn UTR inh
CCN(CCO)c1ccc(N=Nc2cc(C)[nH]n2)cc1	-5	41	/	-1	-5	102*
CCCCCCc1cc2cc(C(=O)Nc3ccccc3)c(=O)oc2cc1O	-3	-43	15	2	3	92*
S=C(N/N=C/c1ccc2ncccc2c1)Nc1ccccc1	-3	-38	-1	0	2	108*
COc1ccc(Br)cc1CSC(=N)N	4	-14	-2	-3	5	-25
CN(C)/C=N/C1=C(C#N)C(c2cccs2)c2ccc3ccccc3c2O1 (stereo unspecified)	3	-42	92*	12	5	/
C#CC[N+]1(CC#Cc2ccc(C)cc2)CCCCC1	69*	-29	1	66*	-3	-4
